Screening results (PubChem BioAssay)
Shown are actives, neighbours in structure and some others; about 0.4% of the full set was active somewhere.
Rab7 wt modul – alters GTP binding to wildtype dog Rab7. GTP binding activity (percent of control), % at 10 µM. GST-Rab7 beads, fluorescent GTP binding, flow cytometry; actives lie on both sides; untreated = 100%, excess cold GTP = 0%. AID 758. hit rate 0.055% among 190,000;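 active means fluorescent GTP binding to Rab7 beads changed by at least 20 points from the 100% baseline, either direction, mostly lower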;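 further: median green fluorescence of bound Bodipy-FL-GTP per Rab7 bead population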
Rac1 wt modul – human Rac1 wildtype GTP binding, inhibitors and activators; hit rate 0.27% among 190,000; AID 757; GTP binding activity (% of control), % at 10 µM; P63000; GST-Rac1 beads, fluorescent GTP binding, flow cytometry; actives lie on both sides; 0 = cold GTP competed, 100 = untreated;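 active means GTP binding activity at least 20 points away from the 100% control level, either lower or higher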
Rab2A wt mod – changes GTP binding to wildtype dog Rab2A, up or down; P61105; GST-Rab2 wt beads, Bodipy-GTP binding, flow cytometry; GTP binding activity, % at 10 µM; hit rate 0.19% among 190,000; AID 760;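 active means GTP binding activity at least 20 points away from 100%, either lowered or raised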
HRas wt GTP – modulators of GTP binding to human HRas wildtype; P01112; GST-Ras wt beads, Bodipy-FL-GTP binding, flow cytometry; actives lie on both sides; GTP binding activity, % at 10 µM; hit rate 0.14% among 190,000; AID 759;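 active means GTP binding activity at least 20% away from the 100% baseline, either lowered as inhibitor or raised as activator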
Target sequence (P01112 whole entry, looked up): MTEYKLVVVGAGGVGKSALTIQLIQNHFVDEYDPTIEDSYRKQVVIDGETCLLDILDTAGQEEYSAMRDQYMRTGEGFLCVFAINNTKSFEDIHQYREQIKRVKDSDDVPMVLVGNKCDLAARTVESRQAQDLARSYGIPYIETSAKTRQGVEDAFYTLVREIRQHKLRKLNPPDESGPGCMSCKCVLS
Rac1 mut GTP – alters GTP binding to activated mutant human Rac1 | P63000 | GST-Rac1 activated beads, fluorescent GTP binding, flow cytometry; actives lie on both sides; 100% means binding = to untreated wells | percent activity (GTP binding), % at 10 µM | hit rate 0.11% among 190,000;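 active means GTP binding at least 20 percentage points away from the 100% baseline, in either direction, so actives lie on both sides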
Cdc42 wt – changes GTP binding to wildtype human Cdc42; AID 761; hit rate 0.2% among 190,000; GST-Cdc42 beads, Bodipy-GTP binding, flow cytometry; actives lie on both sides; percent activity (GTP binding), % at 10 µM; P60953;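 active means percent activity GTP binding at least 20 points away from the 100% baseline, either down as inhibitor or up as activator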;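 further: median bead fluorescence of bound Bodipy-FL-GTP at 100 nM; below 100% means less GTP binding so inhibitor and above means activator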
Each line names hits and unclear results; the compound was inactive in the other large screens.

CN1C(=O)N(C)C(=O)C2(Cc3c(ccc4ccccc34)N(C)C2)C1=O	Rac1 mut GTP 79
O=C(O)C1C2c3ccccc3C(c3ccccc32)C1C(=O)Nc1ccccc1 (stereo not given)	none
COc1cc2[nH]c(=O)n(-c3ccc(C)cc3)c(=O)c2cc1OC	none
Cc1c(N=Nc2c(O)[nH]c(=S)[nH]c2=O)c(=O)n(-c2ccccc2)n1C	none
CCOCCCn1c(N)c(C(=O)Nc2sc3c(c2C(=O)OC)CCCC3)c2nc3ccccc3nc21	Rab2A wt mod 72.0, HRas wt GTP 72.0, Cdc42 wt 72.0
CN(C)c1ccc(/C=C/C=C2/C(=O)NC(=O)N(c3ccccc3)C2=O)cc1	Rac1 wt modul 70, Rab2A wt mod 78, Rac1 mut GTP 77, Cdc42 wt 74
COc1ccc(C(=O)CC2(CC(=O)c3ccc(OC)cc3)C(=O)N(C)C(=O)N(C)C2=O)cc1	none
CCn1nc(/C=C/c2ccccc2)nc2c(=O)n(C)c(=O)nc1-2	Cdc42 wt 76.0
